# Most compounds without a hit are left out; they make up all but 4.6% or so of the library.
# D1 antagonist: Antagonist of Human D 1 Dopamine Receptor: qHTS; actives 3.2% (n = 360,000); D(1A) dopamine receptor (Homo sapiens), P21728; AID 504652, 2011; HEK293 TREx D1 cells, calcium flux, dopamine EC80; active compounds read low; activity change, negative = inhibition, % at 10 µM; in the data active = activity change below about -30%
#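 Antagonism measured as reduced calcium response to an EC80 dopamine addition following 180 s compound pre-read; cells were inducible HEK293 Trex D1 plated overnight at 30 C, read kinetically at 1 cycle/sec.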
# TRHR PAM: qHTS for Small Molecule Agonists and Allosteric Enhancers of Human TRH Receptor: Primary Screen for Enhancers. enhancement, % at 2 µM. AID 493056, 2011. TRHR cells, fluo-8 calcium fluorescence, EC20 TRH enhancement. Thyrotropin-releasing hormone receptor (Homo sapiens), P34981. actives 0.66% (n = 360,000); in the data active = enhancement above about 30%
# Target sequence (P34981 whole entry, looked up): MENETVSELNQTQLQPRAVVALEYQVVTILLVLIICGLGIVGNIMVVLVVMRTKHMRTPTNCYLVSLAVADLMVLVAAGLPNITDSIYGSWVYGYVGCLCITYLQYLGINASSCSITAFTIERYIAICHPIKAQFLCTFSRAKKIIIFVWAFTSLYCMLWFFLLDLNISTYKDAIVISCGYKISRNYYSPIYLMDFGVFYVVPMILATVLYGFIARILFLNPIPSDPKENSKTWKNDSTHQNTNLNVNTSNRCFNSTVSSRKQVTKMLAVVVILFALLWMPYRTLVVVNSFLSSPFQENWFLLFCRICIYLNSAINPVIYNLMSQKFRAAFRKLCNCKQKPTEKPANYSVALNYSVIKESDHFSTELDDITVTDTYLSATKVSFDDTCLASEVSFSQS
#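 TRHR-expressing cells loaded with fluo-8 calcium dye were read kinetically (ex 480/em 530) during compound addition, then stimulated with an EC20 of TRH (10 nM final). Enhancement of the Gq-mediated intracellular calcium response was scored.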
# Epigenetic derep: Quantitative High-Throughput Screen for Regulators of Epigenetic Control; AID 1865, 2009; murine LDR cells, GFP reporter derepression, 30 h; Potency, µM (top dose mostly 53.9 µM), usual class: activators; actives 0.2% (n = 280,000); active = well fitted activation curve with a large enough effect; inconclusive = small, poorly fitted or top-dose-only effect; note: nearly all actives have a fitted effect of over 60% in size
#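 Derepression of a silenced CMV-GFP reporter in murine LDR cells is scored by enumerating GFP-positive cells with a laser-scanning microplate cytometer after 30 hours of treatment at 37 C.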
# TRHR agonist: qHTS for Small Molecule Agonists and Allosteric Enhancers of Human TRH Receptor: Primary Screen for Agonists. activation, % at 2 µM. TRHR cells, calcium flux fluo-8, FDSS agonist mode. AID 493084, 2011. actives 0.18% (n = 360,000)
#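 Steps: seed TRHR cells overnight; add fluo-8 no-wash Ca dye, RT 30 min–1.5 h; record 10 s baseline; pin-transfer compounds; monitor fluorescence 1 cycle/s for the agonist window. Calcium increases flag candidate agonists.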
# D1 ag: Allosteric Agonists of the Human D1 Dopamine Receptor: qHTS; D(1A) dopamine receptor (Homo sapiens), P21728; HEK293 T-REx D1 cells, calcium flux, agonist mode; activation, % at 2 µM; actives 1% (n = 360,000); AID 504660, 2011
#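 Tetracycline-induced HEK293 TREx D1 cells, force-coupled to calcium signalling, were dye-loaded with a no-wash calcium kit. Compound was pin-added after a 10 s baseline. Fluorescence was read kinetically at 1 cycle/s for 180 s, with calcium rises flagged as agonism.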
# D1 PAM: Potentiators of Human D1 Dopamine Receptor: qHTS; potentiation, % at 10 µM; actives 0.036% (n = 360,000); D(1A) dopamine receptor (Homo sapiens), P21728; HEK293 TREx D1 cells, calcium flux, dopamine EC20 potentiation; in the data active = potentiation above about 30%
# Hits are given with their value; – = inactive; ? = inconclusive; · = no result given; [ ] = remark or other dose. Cut-off read from the data, not from the text of the source, unless noted: active = activation above about 30%; inactive = the rest.
SMILES,D1 antagonist,TRHR PAM,Epigenetic derep,TRHR agonist,D1 ag,D1 PAM
Cc1ccc2cc(CN(CC3CCCO3)C(=S)NCc3ccco3)c(=O)[nH]c2c1C (centres undefined),–,34,–,–,–,–
Cc1c(C(=O)NCC2CCCO2)oc2ccccc12 (centres undefined),-31.3,–,·,–,–,·
C/C(=N/Nc1ccnc2cc(Cl)ccc12)c1ccc(N)cc1,-42,–,·,–,–,–
CCOC(=O)Cn1nnc(-c2cc(OC)c(OC)c(OC)c2)n1,–,–,–,–,–,–
Cc1cc(C)nc(/N=C(\N)Nc2ccc([N+](=O)[O-])cc2)n1,–,–,–,–,–,–
Cc1c(C(=O)N2CCCC2)oc2c1-c1nn(CC(=O)NC(C)c3ccccc3)cc1CC2 (centres undefined),–,–,–,–,–,–
O=c1c2ccccc2[nH]c(=S)n1CCN1CCCCC1,–,–,·,–,–,–
O=C(CCCn1c2ccccc2c(=O)c2ccccc21)Nc1ccc(F)cc1Cl,–,–,–,–,–,–
CN1CCc2c(sc3c2c(=O)n(-c2ccc(Cl)cc2)c2nncn32)C1,-59.8,–,–,–,–,–
CCN(CC(=O)NCc1cccs1)C(=O)C1CC(=O)N(c2ccc(OC)cc2OC)C1 (centres undefined),-34,–,·,–,–,–
Cc1ccc(NC(=O)Nc2nnc(SCC(=O)N(C(C)C)C(C)C)s2)cc1,·,–,–,–,–,–
CCNC(=O)[C@H](C)/C=C/C(NC(=O)OCc1ccccc1)c1ccc(C(=O)OC)cc1 (some centres undefined),·,·,–,·,·,·
CCOC(=O)Cn1c(=O)n(C2CCCC2)c(=O)c2ccccc21,–,41,–,–,–,–
O=C(O)CCCN1C(=O)C(=O)/C(=C(/O)c2ccccc2)C1/C=C/c1ccccc1 (centres undefined),-30.8,–,–,–,–,–
Oc1ccc(C[C@H]2CNCCN2CCCCC2CCCCC2)cc1,–,–,·,–,33.3,–
CCCCNCCOCCOc1ccc(Cl)cc1Br,-41,–,–,–,–,–
Cc1cccc(C(=O)NC(=S)NNC(=O)COc2c(C)cccc2C)c1,–,–,–,–,137,–
O=C(Nc1ccc(S(=O)(=O)N2CCCC2)cc1)C1CCCCC1,–,–,·,–,–,–
Cc1ccc(O)c(C(=O)c2cc(C#N)c(=O)n(-c3c(C)n(C)n(-c4ccccc4)c3=O)c2)c1,–,–,–,–,–,–
Cc1ccc(C(=O)NC(=S)NNC(=O)COc2ccccc2C)cc1,–,–,–,–,31,–
COc1ccc(C2CC(c3ccc4ccccc4c3)=NN2C(=O)CSc2ncccn2)cc1 (centres undefined),–,–,–,–,–,–
CCOc1ccc(N(C)S(=O)(=O)c2ccc(C)c(C(=O)NCCc3ccc(OC)cc3)c2)cc1,–,–,·,–,–,–
CN(C)/C=C(/C(=O)c1ccc(Cl)cc1)S(C)(=O)=O,–,–,–,–,–,–
COC(=O)C1=C(C)N(Cc2ccccc2)[C@]23O[C@](C(=O)OC)(C(=O)N2C1c1ccccc1)C(C(=O)OC)=C3C(=O)OC (some centres undefined),·,·,–[10.1 µM],·,·,·
Cc1ccc(CCNC(=O)C2CC(c3cccc(F)c3)=NO2)cc1 (centres undefined),-62,–,–,–,–,–
SMILES,D1 antagonist,TRHR PAM,Epigenetic derep,TRHR agonist,D1 ag,D1 PAM
N=c1n(Cc2ccccc2)c2ccccc2n1CC(O)COc1ccc(Cl)cc1Cl (centres undefined),–,–,–,–,87,32
O=C(Nc1ccc(S(=O)(=O)N2CCCCCC2)cc1)c1ccco1,–,–,–,–,–,–
Cc1ccc(C(=O)NC2CC3CCC(C2)N3Cc2ccco2)cc1 (centres undefined),-69.5,–,–,–,–,–
COc1ccc(-c2ccc3c(c2)S(=O)(=O)c2cccc(C(=O)NC[C@@H]4CCCO4)c2C3=O)cc1OC,-35.8,–,·,–,–,–
O=C(CCCCCn1c(=S)[nH]c2ccc(N3CCOCC3)cc2c1=O)NC1CCN(Cc2ccccc2)CC1,-31.8,–,–,–,–,–
COc1ccccc1-n1nnnc1SCC(=O)N(C)C1CCS(=O)(=O)C1 (centres undefined),-38,–,·,–,–,–
CC(=O)N[C@@H](C=O)[C@@H](O)[C@H](O)[C@H](O)CO,·,·,–,·,·,·
COc1cc(NC(=O)Cn2c(=O)n(Cc3ccccc3Cl)c(=O)c3cc(OC)c(OC)cc32)cc(OC)c1,–,–,–,–,–,–
CN(C)c1nc(N(C)C)n(C(=O)c2ccc(F)cc2)n1,-33,–,–,–,–,–
C[C@@H]1C(=O)OC2C[C@@]34[C@H]5C[C@@H](C(C)(C)C)[C@@]36C(O)C(=O)O[C@H]6O[C@@]4(C(=O)O5)[C@]21O (some centres undefined),·,·,–,·,·,·
O=C(Cn1c(=O)oc2cc(S(=O)(=O)N3CCCCCC3)ccc21)Nc1cccc(C(F)(F)F)c1,–,–,?,–,–,–
O=C(O)c1nnn(-c2ccc([N+](=O)[O-])cc2)c1-c1ccccc1,-42.0,–,–,–,–,–
CCOCCCN1C(=O)CN(C2CCCCCC2)C(=O)C1c1ccc(OC(C)C)c(OC)c1 (centres undefined),-38,–,–,–,–,–
Cc1cc(NC(=O)c2c(Cl)cccc2Cl)no1,–,30.4,–,–,–,–
Cc1ccc(O)c(C(=O)c2cc(C#N)c(=O)n(-c3nccs3)c2)c1,–,–,–,–,331,–
Cc1cc(C)c(S(=O)(=O)NC2CCN(Cc3ccccc3)CC2)c(C)c1,–,–,–,–,–,–
COc1ccc(CCNC(=O)CSc2cn(Cc3ccccc3)c3ccccc23)cc1OC,–,–,–,–,–,–
Cc1ccc(C)c(Nc2nc3c(S(=O)(=O)c4ccc(C(C)C)cc4)nnn3c3ccsc23)c1,–,–,–,–,–,–
O=C(NC(Nc1nc2ccc([N+](=O)[O-])cc2s1)(C(F)(F)F)C(F)(F)F)c1ccccc1Cl,-36.0,–,–,–,–,–
CCOC(=O)/C(C#N)=C\c1ccc(CC)s1,–,–,–,–,–,–
O=c1cc(COc2ccccc2Cl)nc2scc(-c3ccccc3)n12,–,–,–,–,–,–
COc1ccc(S(=O)(=O)c2nnn(-c3ccc(C(C)C)cc3)c2C)cc1,–,–,–,–,–,–
COC(=O)c1cc2occc2n1CC(=O)Nc1ccc(C(C)C)cc1,–,–,–,–,–,–
COc1ccc(OC)c(C(=O)NC(CC(N)=O)c2ccc(NCc3ccc(F)c(F)c3)c([N+](=O)[O-])c2)c1 (centres undefined),–,36,·,–,–,–
CCOC(=O)C1CCCN(C(=O)c2ccc3c(c2)sc2nc(-c4cccc(OC)c4)cn23)C1 (centres undefined),–,–,–,–,–,–
CC1(C)CC(=O)C2=C(C1)Nc1ccccc1N1C(=O)c3ccccc3C21 (centres undefined),-42,–,–,–,–,–
COc1ccc(C(=O)N2CCCCCC2)cc1OC1CCN(C(C)=O)CC1,-67.0,–,·,–,–,–
Cc1occc1C(=O)/C(C#N)=C/c1ccc(O)c(Br)c1,–,–,·,–,45.2,·
CC(C)c1cccc(C2=CC(=O)C[C@H](c3ccc(F)cc3)C2)c1,-39.4,–,·,–,–,–
Cc1ccc(C)c(C2NC(=O)c3ccccc3N2)c1 (centres undefined),–,37.4,–,–,–,–

# Compound activity as filed in PubChem BioAssay.
